Compounds with a hit are over-represented: about 19% of the library has one in this group of screens.
CHX counter: Cycloheximide Counterscreen for Small Molecule Inhibitors of Shiga Toxin; cell reporter, cycloheximide protein synthesis inhibition counterscreen; max response, %; actives 12% (n = 300,000); in the data active = max response mostly above about 13%, no sharp cut-off; inactive = mostly below about 14%; note: read at 38.3 µM for the half of the compounds with a filed dose
SARS PLpro yeast: qHTS of Yeast-based Assay for SARS-CoV PLP; S. cerevisiae expressing SARS-CoV PLpro, growth rescue; Potency, µM (top dose mostly 32.9 µM), usual class: activators; actives 0.19% (n = 330,000); calls by dose curve; note: nearly all actives have a fitted effect of over 55% in size
AMA1 RON2 block: qHTS for Inhibitors of AMA1-RON; Towards Development of Antimalarial Drug Lead: Primary Screen; Plasmodium falciparum AMA1 (3D7) - RON2 peptide interaction; actives 0.2% (n = 360,000); Potency, µM (doses to about 58.2 µM), actives largely listed as inhibitors; AlphaScreen AMA1-biotinylated RON2 peptide binding; note: nearly all actives have a fitted effect of over 45% in size
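AMA1 (3D7) with his tag at 25 nM final met compounds first, then biotinylated RON2 peptide at 25 nM; detection used donor plus acceptor beads, 10 µg/mL apiece, read by AlphaScreen after 30 min at room temperature.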
Pf growth 96h: Primary qHTS for delayed death inhibitors of the malarial parasite plastid, 96 hour incubation | AID 504834, 2011 | actives 6.9% (n = 320,000) | Potency, µM (titrated, usually from 28.7 µM), actives largely listed as inhibitors | P. falciparum luciferase reporter growth, 96 h
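Delayed-death screen, second-generation endpoint: infected erythrocytes, 2% hematocrit, 0.05% parasitemia final; 96 hours at 37 C, 5% CO2; luciferase detection reagent; luminescence decrease equals reduced growth.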
Shiga inhibitor: A qHTS for Small Molecule Inhibitors of Shiga Toxin; inhibition, % at 38.7 µM; Vero cells, Shiga toxin protein synthesis inhibition reporter; AID 2315, 2010; actives 9.2% (n = 290,000); in the data active = inhibition mostly above about 28%, no sharp cut-off; inactive = mostly below about 43%
Pf growth 48h: Primary qHTS for delayed death inhibitors of the malarial parasite plastid, 48 hour incubation | Potency, µM (doses to about 28.7 µM), actives largely listed as inhibitors | AID 504832, 2011 | actives 5.9% (n = 310,000) | P. falciparum luciferase growth in erythrocytes, 48 h
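First compound was added to culture medium, then infected red cells at 0.1% parasitemia and 2% hematocrit (final). After incubation at 37 C under 5% CO2, luciferase detection reagent was dispensed and light output recorded.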
Each line names hits and unclear results; the compound was inactive in the other large screens. Unless noted, calls come from the whole dose curve; as a rule, active = well fitted curve in the direction sought with a large enough effect; inconclusive = small, poorly fitted or top-dose-only effect, or another doubt; inactive = no such curve, though single readings can be large; an effect the other way counts as inactive or inconclusive.

CCOc1ccccc1NC(=O)c1cc(S(=O)(=O)N2CCOCC2)ccc1C	Pf growth 96h 11.7µM
C=CCNC(=S)Nc1ccc(OC)c(S(=O)(=O)N2CCOCC2)c1	none
CC(C)c1ccc(NC(=O)COC(=O)c2nn(C)c(=O)c3ccccc23)cc1	none (no result: CHX counter, Pf growth 96h, Shiga inhibitor, Pf growth 48h)
COc1ccc(CC(=O)Nc2ccc(S(=O)(=O)N3CCN(C)CC3)cc2)cc1	Pf growth 96h inconclusive (no result: CHX counter, Shiga inhibitor)
Cc1ccccc1N1CCN(C2CCCN(C(=O)CCN3CCCCO3)C2)CC1 (stereo not drawn)	none
COc1ccc(C2Nc3ccccc3C(=O)N2Cc2ccccc2)cc1COc1ccccn1 (stereo not drawn)	Pf growth 96h inconclusive, Pf growth 48h inconclusive
O=C(NCc1ccccc1F)c1ccc2c(c1)OCO2	none (no result: Pf growth 48h)
O=C(CSc1nnnn1-c1ccccc1)c1ccc(O)cc1O	CHX counter 14
C=C(C)CN1CCN(c2ccc(N3C(=O)CCCC3=O)cc2[N+](=O)[O-])CC1	Pf growth 96h inconclusive
CN(C)CCC(=O)c1ccc2c(c1)OCO2	CHX counter 24
CC(=O)Nc1ccc(C(=O)N/N=C/c2ccncc2)cc1	Pf growth 96h inconclusive
CCC(C)NC(=O)NCc1ccccc1F (stereo not drawn)	Pf growth 96h inconclusive
CC(C)CCOP(=O)(c1ccc(N(C)C)cc1)C(O)c1ccc(Cl)cc1Cl (stereo not drawn)	Pf growth 96h 9.3µM, Pf growth 48h 9.3µM
COC(=O)c1ccccc1NC(=S)N(Cc1ccc2c(c1)OCO2)Cc1cc2cc(C)ccc2[nH]c1=O	Pf growth 48h inconclusive
COc1ccc(N(C(=O)c2snc(C(N)=O)c2N)C(C(=O)NC2CCCCC2)c2ccc(C)o2)cc1 (stereo not drawn)	Pf growth 48h 8.28µM
Cc1ccc(-n2sc3ccccc3c2=O)cc1	CHX counter 18, Pf growth 48h 4.1µM
CCCCCCCC(=O)Nc1cc(C(=O)NCc2ccc(C)cc2)ccc1N1CCC2(CC1)CC(c1cccc(Br)c1)=NO2	none (no result: CHX counter, Shiga inhibitor)
Cc1ccnc(NC(=O)c2ccc(Br)s2)c1	CHX counter 69.7, Shiga inhibitor 89.6
CN(C)CCC=C1c2ccccc2C=Cc2ccccc21	Pf growth 96h inconclusive, Pf growth 48h 11.7µM (no result: CHX counter, SARS PLpro yeast, Shiga inhibitor)
COc1cc(C(=O)Nc2ccc(NC(=O)C3CC3)nc2)cc(OC)c1OC	Pf growth 96h inconclusive
Nc1nccc(-c2cccs2)n1	Pf growth 48h inconclusive
CCNC(=O)CP(=O)(c1ccccc1)c1ccccc1	Pf growth 96h 8.3µM
CC12CCC(C/C1=N\N=C1\NC(=O)/C(=C\c3cccc(Br)c3)S1)C2(C)C (stereo not drawn)	Pf growth 96h 13µM, Pf growth 48h inconclusive
COc1ccc(C(=O)Nc2ccc(NC(=O)c3cc(OC)c(OC)c(OC)c3)cn2)cc1	Pf growth 48h 2.1µM
CC12CCC(=O)N1C(C(=O)Nc1nnc(SCc3ccccc3F)s1)CS2 (stereo not drawn)	CHX counter 20, Shiga inhibitor 56
O=C(Nc1ccon1)c1cccc(S(=O)(=O)N2CCCC2)c1	none (no result: Pf growth 96h)
CCCN1C[C@@H](C)[C@@H](OC)CN(C)C(=O)c2ccc(NC(=O)c3cccc(F)c3)cc2OC[C@H]1C	none (no result: CHX counter, SARS PLpro yeast, Pf growth 96h, Shiga inhibitor, Pf growth 48h)
O=C(N/N=C/c1ccc2c(c1)OCO2)/C(=C/c1ccc2c(c1)OCO2)NC(=O)c1ccccc1	none
CCCNC(=O)c1ccc(N2CCC3(CC2)CC(c2cccc(Br)c2)=NO3)c(NC(=O)c2ccccc2)c1	Pf growth 96h 12µM, Pf growth 48h 9.3µM (no result: CHX counter, Shiga inhibitor)
CC(C)COc1ccc(/C(=N/O)c2ccccc2)cc1	CHX counter 29.7 (no result: Pf growth 48h)
Cc1cc(C)n2nc(SCN3C(=O)c4ccccc4C3=O)nc2n1	none
CNCCC=C1c2ccccc2C=Cc2ccccc21	none (no result: CHX counter, SARS PLpro yeast, Pf growth 96h, Shiga inhibitor, Pf growth 48h)
CC(=O)c1ccc(NC(=O)c2cn(C)c(=O)c3ccccc23)cc1	none (no result: CHX counter, SARS PLpro yeast, Pf growth 96h, Shiga inhibitor, Pf growth 48h)
CC(C)Nc1nc(NC(C)C)nc(SCC(N)=O)n1	Pf growth 96h inconclusive
O=C(Nc1ccc(F)cc1F)c1ccc2c(c1)OCCO2	CHX counter 29, Shiga inhibitor 83
CCOC(=O)C(CC)Sc1ncnc2nc[nH]c12 (stereo not drawn)	Pf growth 96h 10.4µM
CCN(CCNC(=O)C1CCCN(c2ncnc3c2nc2n3CCCCC2)C1)Cc1ccccc1 (stereo not drawn)	Pf growth 96h 10µM, Pf growth 48h inconclusive
Cc1c(C(=O)N2CCCCC2)c(S(=O)(=O)N(C)Cc2ccccc2)c(C)n1C	Pf growth 96h inconclusive
CC(Sc1ccccn1)C(=O)Nc1ccc(S(N)(=O)=O)cc1 (stereo not drawn)	none (no result: Pf growth 48h)
COc1ccc2c(/C=N/Nc3ccc(C(=O)O)cc3)c[nH]c2c1	CHX counter 47, Shiga inhibitor 133
Cc1ccc(-c2csc(N)n2)s1	CHX counter 23
COc1ccc(CN2CCCC(N3CCN(c4cccc(Cl)c4)CC3)C2)cc1OC (stereo not drawn)	Pf growth 96h 9.28µM, Pf growth 48h inconclusive
CCN1CCN(CCCNC(=O)c2ccc3c(=O)n(CCc4ccccc4)c(=O)[nH]c3c2)CC1	Pf growth 96h inconclusive, Pf growth 48h inconclusive
COCCNC(=O)CN(C(=O)CCC(=O)Nc1ccccn1)c1ccc(C)cc1C	none
Cc1nc2ccc(NC(=O)c3cc(S(=O)(=O)N4CCOCC4)ccc3C)cc2s1	Pf growth 96h 9.28µM (no result: Pf growth 48h)
CCOC(=O)c1c(-c2ccccc2Cl)csc1NC(=O)c1cc(S(=O)(=O)N2CCOCC2)ccc1C	Pf growth 96h inconclusive, Pf growth 48h 14.7µM
CCc1ccc(C(=O)Nn2c(C)nc3ccccc3c2=O)cc1	none
CC1S/C(=N/N=C/c2cccs2)NC1=O (stereo not drawn)	CHX counter 16, Shiga inhibitor 20
FC(F)(F)c1cccc(CN2CCCCCC2)c1	none (no result: Pf growth 96h)
CC(=O)Nc1cc(-c2ccc(Cl)cc2)[nH]n1	CHX counter 44
CCOC(=O)CNC(=O)CSc1nnc(-c2ccco2)n1N	Pf growth 96h inconclusive
Cc1ccc(NCC(=O)c2ccccc2)cc1Cl	CHX counter 23.9, Pf growth 96h inconclusive, Shiga inhibitor 102.4, Pf growth 48h inconclusive
Cc1cc(C(=O)NNS(=O)(=O)c2ccc(C(C)(C)C)cc2)nn1C(C)(C)C	Pf growth 48h 10µM
Cc1ccsc1/C=N/Nc1nc2ccccc2[nH]1	CHX counter 43, Pf growth 96h inconclusive, Shiga inhibitor active, Pf growth 48h inconclusive
CC12CCC(=O)N1C(C(=O)Nc1nc3c(F)cc(F)cc3s1)CS2 (stereo not drawn)	CHX counter 21, Pf growth 96h inconclusive
